This passage reports AC50 and outcome results from PubChem BioAssay (EPA / NIEHS).

Test [1] addresses Cellular tumor antigen p53 (Homo sapiens) (UniProt P04637). Description: TOX21_p53_BLA_p2_ratio: Tox21 HCT-116 p53 Agonism Beta-lactamase Assay, Ratio, Phase 2 (AID 2283592). In short, it runs like this:
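HCT116 cells carrying a p53-responsive beta-lactamase reporter were plated, incubated 5 h at 37C, then dosed with compounds in DMSO (217-fold dilution) for 16 h. CCF4-AM substrate was added for 2 h at room temperature; the 460/530 nm emission ratio gave gain-of-signal activity relative to DMSO.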

For test [2] the target is unchanged. Nature of the test: TOX21_p53_BLA_p3_ratio: Tox21 HCT-116 p53 Agonism Beta-lactamase Assay, Ratio, Phase 3 (AID 2283596). In a few lines: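 HCT116 p53-bla cells (4000/well) given compound in DMSO (217-fold dilution) after 5 h, incubated 16 h at 37C. CCF4-AM substrate 2 h at room temperature; 460/530 nm emission ratio, gain fitted against DMSO.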
Test [3] is described as follows: TOX21_p53_BLA_p4_viability: Viability Assessment in the Tox21 HCT-116 p53 Agonism Beta-lactamase Assay, Phase 4 (AID 2283597).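 Also: hits lower the luminescence signal meaning cytotoxicity.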 In a few lines: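 HCT116 p53-bla cells (4000/well) rested 5 h at 37C, then received compounds in DMSO (217-fold dilution) for 16 h at 37C, 5% CO2. CellTiter-Glo was added after the CCF4-AM read, and luminescence was read after 30 min at room temperature.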

In test [4] the target is Cellular tumor antigen p53 (Homo sapiens) (UniProt P04637). Description: TOX21_p53_BLA_p5_ratio: Tox21 HCT-116 p53 Agonism Beta-lactamase Assay, Ratio, Phase 5 (AID 2283599). In a few lines: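 HCT-116 p53-bla cells (4000/well) plated 5 h, dosed with compound (217-fold DMSO dilution) for 16 h at 37 C; CCF4-AM substrate 2 h at room temperature. Activity is the 460/530 nm emission ratio (405 nm excitation), fitted in gain-of-signal direction versus DMSO.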

Test [5] has the same target. Description: TOX21_p53_BLA_p4_ratio: Tox21 HCT-116 p53 Agonism Beta-lactamase Assay, Ratio, Phase 4 (AID 2283601). In a few lines:
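HCT-116 p53 beta-lactamase reporter cells (4000/well) preincubated 5 h, then compound (217-fold dilution of DMSO stock) for 16 h at 37C. CCF4-AM substrate added 2 h at room temperature; 460/530 nm emission ratio fitted upward versus DMSO.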

Test [6] deals with Thyroperoxidase (TPO), gene 54314. Nature of the test: CCTE_Simmons_AUR_rTPO: CCTE's Amplex UltraRed Assay for Thyroperoxidase (TPO) Inhibition, Simmons Lab (AID 2283662). In short, it runs like this: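 Cell-free peroxidase activity assay using rat thyroid gland microsomes with excess H2O2 (300 uM) and 25 uM Amplex UltraRed. Compounds tested from 5 nM to 87.5 uM; fluorescence measured after 30 min at 37C, analysed relative to DMSO baseline.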

Test [7] can be described thus: CCTE_Simmons_CellTiterGLO_HEK293T: Viability Assessment in CCTE's Assays for Thyroperoxidase (TPO) Inhibition, Simmons Lab (AID 2283665).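 Also: cells exposed to compound for 24 h before readout; actives reduce ATP signal below DMSO vehicle meaning cytotoxicity.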 In a few lines: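 Cytotoxicity counter-screen: human HEK293T cells in low-serum (1% FBS) medium receive test chemical, 5 nM to 87.5 uM final, for 24 h; ATP is quantified by luciferase luminescence.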
In general terms: In ATP-based viability assays light output follows the ATP content of the culture.

The target of test [8] is Luciferin 4-monooxygenase (Photinus pyralis) (UniProt P08659). Nature of the test: CCTE_Simmons_QuantiLum_inhib_2: CCTE's Firefly Luciferase Inhibition Assay, Simmons Lab (AID 2283767).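 Also: potency for inhibitors that lower luciferase luminescence relative to DMSO.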 In a few lines:
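Counter-screen for nonspecific enzyme inhibition: purified firefly luciferase incubated 30 min at 37C with chemicals up to 87.5 uM final, then luminescence measured after luciferin/dATP injection; activity fitted against DMSO baseline.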

The nature of test [9]: CCTE_Shafer_MEA_dev_firing_rate_mean: CCTE's Neural Network Formation Assay for Mean Firing Rate, Shafer Lab (AID 2284031; active = hit-call score of the fitted dose curve at least 0.9, where 1 is the maximum; inactive = score below 0.9;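 also: curve fitted for loss of firing so AC50 reflects decreased mean firing rate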). In short, it runs like this: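 Developing rat cortical networks on MEA plates undergo 12-day compound exposure. Firing frequency, averaged across active electrodes, is integrated as area under the curve over four recording days, referenced to DMSO.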

Test [10] in a line: CCTE_Shafer_MEA_dev_per_burst_spike_percent: CCTE's Neural Network Formation Assay for Percent of Spikes in a Burst, Shafer Lab (AID 2284032; active = hit-call score of the fitted dose curve at least 0.9, where 1 is the maximum; inactive = score below 0.9;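 also: fitted as a decrease in burst spike percentage below DMSO baseline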). In a few lines:
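Rat primary cortical neurons on 16-electrode MEA wells, dosed from plating day 0 for 12 days with renewal on DIV 5 and 9; spikes-in-bursts percentage averaged over bursting electrodes, collapsed as AUC across days 5, 7, 9, 12; loss direction versus DMSO.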

The nature of test [11]: CCTE_Shafer_MEA_dev_active_electrodes_number: CCTE's Neural Network Formation Assay for Number of Active Electrodes, Shafer Lab (AID 2284040).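 Also: potency for loss of active electrodes versus DMSO so lower counts are hits.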 In short, it runs like this:
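Rat cortical primary cultures, 1.5 x 10^5 cells/well, PEI-coated MEA, laminin drop. Continuous exposure DIV 0–12; full media/compound change DIV 5, 9. Readout: electrodes with mean firing ≥5 spikes/min; AUC across days; loss vs DMSO.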

Test [12] in a line: CCTE_Shafer_MEA_dev_burst_rate: CCTE's Neural Network Formation Assay for Burst Rate, Shafer Lab (AID 2284042; active = hit-call score of the fitted dose curve at least 0.9, where 1 is the maximum; inactive = score below 0.9;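 also: potency for loss of burst rate below DMSO control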). In short, it runs like this: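 Cells plated, treated day 0; recorded DIV 5, 7, 9, 12; fed and re-treated DIV 5, 9. Endpoint: bursts per recording time, active-electrode well mean, trapezoidal AUC, fitted in decreasing direction against DMSO baseline.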
Test [13] in a line: CCTE_Shafer_MEA_dev_bursting_electrodes_number: CCTE's Neural Network Formation Assay for Number of Bursting Electrodes, Shafer Lab (AID 2284043).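 Also: potency is for loss of bursting electrodes relative to DMSO.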 In short, it runs like this:
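Primary rat cortical neurons plated on 16-electrode MEA wells, exposed from day 0 with compound renewed at DIV 5 and 9. Electrodes bursting ≥1 burst per 2 min counted on days 5, 7, 9 and 12; trapezoidal AUC across days, fitted for loss versus DMSO.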

A short description of test [14]: CCTE_Shafer_MEA_dev_per_burst_interspike_interval: CCTE's Neural Network Formation Assay for Burst Interspike Interval, Shafer Lab (AID 2284044; active = hit-call score of the fitted dose curve at least 0.9, where 1 is the maximum; inactive = score below 0.9;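 also: mean spike spacing inside bursts as AUC over recordings on days 5 7 9 12; potency for a decrease of within-burst interspike interval below DMSO level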). In a few lines: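 Rat cortical primary cultures, 16 electrodes/well; compound from plating, renewed with full media change DIV 5 and 9. Spikes via adaptive detector; per-burst ISI well-mean over active bursting electrodes; AUC of DIV 5/7/9/12 recordings; loss-direction fit vs DMSO.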

The nature of test [15]: CCTE_Shafer_MEA_dev_burst_duration_mean: CCTE's Neural Network Formation Assay for Mean Burst Duration, Shafer Lab (AID 2284045; active = hit-call score of the fitted dose curve at least 0.9, where 1 is the maximum; inactive = score below 0.9;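 also: curve fitted for loss meaning shorter burst duration than DMSO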). In a few lines: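 Primary rat cortical neurons on 48-well 16-electrode MEA plates, exposed from day 0 with renewal at DIV 5 and 9; spontaneous activity recorded on days 5, 7, 9, 12. Well-mean burst duration across bursting electrodes, collapsed as trapezoidal AUC; DMSO baseline.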

Test [16] can be described thus: CCTE_Shafer_MEA_dev_interburst_interval_mean: CCTE's Neural Network Formation Assay for Mean Interburst Interval, Shafer Lab (AID 2284046; active = hit-call score of the fitted dose curve at least 0.9, where 1 is the maximum; inactive = score below 0.9;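 also: well-mean interburst interval of bursting electrodes as AUC over four recording days; curve fitted for decrease in interburst interval relative to DMSO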). In a few lines:
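Developing rat cortical networks on 48-well MEAs receive compound from the day of plating. Burst intervals from each active electrode are averaged per well, and AUC over the recording days is fitted in the negative direction against DMSO.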

The nature of test [17]: CCTE_Shafer_MEA_dev_inter_network_spike_interval_mean: CCTE's Neural Network Formation Assay for Mean Inter-network Spike Interval, Shafer Lab (AID 2284047; active = hit-call score of the fitted dose curve at least 0.9, where 1 is the maximum; inactive = score below 0.9;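 also: potency for a decrease in mean inter-network spike interval below DMSO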). In a few lines:
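Rat cortical cultures, 1.5 x 10^5 cells/well on 48-well MEA plates; continuous exposure days 0–12, medium and compound refreshed DIV 5, 9. Mean time between consecutive network-spike peaks; AUC across DIV 5/7/9/12; DMSO baseline, negative fitting direction.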

Each structure is given as a SMILES string. Inconclusive results are not listed. Activity calls are given as the source filed them. The calls were made as follows, unless noted: active = hit-call score of the fitted dose curve at least 0.9, where 1 is the maximum; inconclusive = response in the unintended direction; inactive = score below 0.9.

Chain of Cellular tumor antigen p53 (Homo sapiens) (P04637 whole entry, looked up): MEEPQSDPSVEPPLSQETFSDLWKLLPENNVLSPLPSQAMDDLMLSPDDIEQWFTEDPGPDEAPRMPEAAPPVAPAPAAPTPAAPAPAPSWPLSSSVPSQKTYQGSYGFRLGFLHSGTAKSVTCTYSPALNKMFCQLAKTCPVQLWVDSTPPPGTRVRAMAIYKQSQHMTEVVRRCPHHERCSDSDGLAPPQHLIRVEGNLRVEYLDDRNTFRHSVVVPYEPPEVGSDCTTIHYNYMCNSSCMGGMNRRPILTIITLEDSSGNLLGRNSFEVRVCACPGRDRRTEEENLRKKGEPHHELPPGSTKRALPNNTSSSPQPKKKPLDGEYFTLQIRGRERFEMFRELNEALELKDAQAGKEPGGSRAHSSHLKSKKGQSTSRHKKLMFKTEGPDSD
Chain of Luciferin 4-monooxygenase (Photinus pyralis) (P08659 whole entry, looked up): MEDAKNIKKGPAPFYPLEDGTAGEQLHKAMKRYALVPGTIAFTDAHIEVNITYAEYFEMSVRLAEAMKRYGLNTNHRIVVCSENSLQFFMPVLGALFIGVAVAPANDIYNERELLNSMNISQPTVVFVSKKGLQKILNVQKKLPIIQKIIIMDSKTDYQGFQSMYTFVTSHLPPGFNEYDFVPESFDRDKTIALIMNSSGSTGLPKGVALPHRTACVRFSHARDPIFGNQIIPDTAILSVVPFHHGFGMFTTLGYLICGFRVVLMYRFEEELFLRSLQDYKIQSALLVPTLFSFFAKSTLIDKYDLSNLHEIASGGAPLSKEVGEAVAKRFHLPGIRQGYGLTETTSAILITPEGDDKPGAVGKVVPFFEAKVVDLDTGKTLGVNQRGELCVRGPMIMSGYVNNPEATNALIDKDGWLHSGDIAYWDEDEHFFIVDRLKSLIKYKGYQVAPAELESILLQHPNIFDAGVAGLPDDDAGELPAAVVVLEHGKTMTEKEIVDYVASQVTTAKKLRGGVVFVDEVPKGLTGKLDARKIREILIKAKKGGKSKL

A word on the AC50: it is the concentration giving half of the maximal activity seen. With `[CH3][Hg][Cl]`, the AC50 in test [1] was 44800 nM (active); in [2] it was 1770 nM (active); in test [4] it was 2250 nM (active); in test [7] it was 4180 nM (active); in [8], 4220 nM (active); in test [9], 177 nM (active). For the same molecule, the concentration at half-maximal activity (AC50) in test [10] was 306 nM (active); in [11], 360 nM (active); in test [12], 207 nM (active); in test [13], 370 nM (active); in test [14] it was 322 nM (active); in test [15] it was 260 nM (active). Besides, the concentration at half-maximal activity (AC50) was 340 nM (active) in test [16] and 5.7 nM (active) in test [17]. The call in test [3], in test [5] and in test [6] was inactive.
